# Bioassay records (PubChem BioAssay)
# FUS suppressor = suppressors of FUS proteinopathy in yeast. S. cerevisiae FUS-expressing, growth rescue, OD600, 24 h. Potency, µM (titrated, usually from 76.6 µM), usual class: activators. 390,000 compounds, 0.24% hits. AID 1347120; further: nearly all actives have a fitted effect of over 55% in size
#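 Quantitative HTS measuring growth restoration of FUS-toxic yeast. Galactose-induced cells (OD 0.005) were exposed 24hr at 30C to compounds at several concentrations, then absorbance at 600 nm was recorded.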
# Abeta rescue = restores growth of yeast expressing A-beta42 peptide; yeast expressing A-beta42, growth rescue, OD600, 48 h; response scale: 0% DMSO, 100% iron-clioquinol control; Potency, µM (series often up to 46.1 µM), hits mostly activators; 410,000 compounds, 0.063% hits; AID 1347071; further: nearly all actives have a fitted effect of over 55% in size
#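 Yeast growth medium received pinned compounds, then yeast cells expressing toxic A-beta were added; plates incubated at 30 C for 48 hr. Growth read as absorbance at 600 nm, normalized to DMSO and equimolar FeCl3 plus clioquinol controls.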
# pAkt inh = Akt phosphorylation inhibition; Neuro2A IGF-stimulated pAkt S473 HTRF, 20 min; hits give low values; activity change, % for hits at 50 µM; 360,000 compounds, 0.32% hits; in the data active means activity change below about -80%; inconclusive means mostly about -51% to -80%
#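 Neuro2A cells (4,500/well, DMEM with 0.5% FBS) were treated with compound at a single 50 µM final concentration, stimulated with 6 nM IGF for 20 min at 37 °C, and lysed. Phospho-Akt Ser473 was read by HTRF as 665/615 ratio ×10^4.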
# TDP-43 yeast inh = rescues yeast growth from TDP-43 toxicity | Potency, µM (highest dose often 46.1 µM), actives largely listed as activators | 410,000 compounds, 1.8% hits | TDP-43 expressing yeast growth rescue, BacTiter-Glo, 24 h; further: nearly all actives have a fitted effect of over 50% in size
#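 Growth rescue of TDP-43-toxic yeast measured as ATP luminescence (BacTiter-Glo). Cells grown to mid-log in raffinose, induced in galactose at OD600=0.02, exposed to compound 24 hr at 30 deg C.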
# aSyn rescue = rescues yeast growth from alpha-synuclein toxicity | AID 652106 | Potency, µM (series often up to 46.1 µM), most hits filed as activators | 370,000 compounds, 0.14% hits | Yeast expressing alpha-synuclein, growth rescue, BacTiter-Glo, 24 h; further: nearly all actives have a fitted effect of over 65% in size
#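 Readout is rescue of growth in alpha-synuclein-expressing yeast, so inhibitors of toxicity appear as activators. Growth after 24 hr at 30 deg C in galactose medium is quantified by luminescence.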
# Numbers stand for hits; - = inactive; ? = inconclusive; . = no result given. Hits are enriched below; roughly 2.3% of the tested compounds scored in any of these assays. Unless noted, the call rests on the fitted dose curve; in most records, active means well fitted curve in the direction sought with a large enough effect; inconclusive means small, poorly fitted or top-dose-only effect, or another doubt; inactive means no such curve, though single readings can be large; an effect the other way counts as inactive or inconclusive.
SMILES,FUS suppressor,Abeta rescue,pAkt inh,TDP-43 yeast inh,aSyn rescue
COc1cccc(-n2cc(C(=O)NCc3ccc(C)cc3)c3ccccc3c2=O)c1,-,-,.,?,.
CCc1ccc(NC(=O)C(CC)n2c(=O)c(C(F)(F)F)nc3ccccc32)cc1 (centres undefined),-,-,.,-,.
Cc1cc(C)cc(C(=O)O/N=C(\N)c2ccc(Br)cc2)c1,-,-,-,35.5µM,-
O=C(/C=C\c1ccccc1)Nc1ccc(NC(=O)c2ccco2)cc1,-,-,-,35µM,-
Cc1ccc(Cc2nc3ccccc3nc2SCC(=O)N2CCCCC2C)cc1 (centres undefined),?,-,.,35µM,.
CCOC(=O)C1=C(C)N=C2SC(C)C(=O)N2C1c1ccc(OC(C)=O)c(OC)c1 (centres undefined),?,-,-104%,-,-
Fc1ccc(Cn2nnnc2C(c2ccc(Cl)cc2)N2CCSCC2)cc1 (centres undefined),-,-,-,35µM,-
CCCCC(C(=O)O)C(C)CC(=O)Nc1ccn(-c2ccccc2)n1 (centres undefined),-,-,-,-,-
O=C(Cn1cc(S(=O)(=O)Cc2ccccc2Cl)c2ccccc21)Nc1ccc(F)cc1F,-,-,.,-,.
Cc1ccc(Cl)cc1Nc1nc(-c2cccnc2)cs1,-,-,-,13µM,-
O=C(O)CCCCCn1c(SCC(=O)c2ccc(O)c(O)c2)nc2ccsc2c1=O,.,-,-,-,-
CS(=O)(=O)N(Cc1nc(-c2ccc(F)cc2)no1)c1ccccc1Cl,-,-,-,22µM,-
S=C(NCc1ccccc1)NCc1ccc(CNC(=S)NCc2ccccc2)cc1,-,-,-,-,-
CC1CCCC(NC(=O)c2cccc(S(=O)(=O)NCc3ccccc3)c2)C1C (centres undefined),-,-,-,35.5µM,-
CC(=O)Nc1ccccc1,-,-,-,-,-
CCOC(=O)Nc1ccc2c(c1)N(C(=O)CCN1CCN(CCO)CC1)c1ccccc1S2,-,-,-124%,-,-
N/C(=N\OC(=O)c1ccco1)c1cccc(Br)c1,-,-,-,11.2µM,-
Cc1ccc(N2CCN(C(=O)C3CCN(c4ncnc5c4nc4n5CCCCC4)CC3)CC2)c(C)c1,-,-,.,-,.
Cc1cccc(Cn2cc3c(=O)n(CC(=O)Nc4c(C)cccc4C)nc-3c3cc(F)ccc32)c1,-,-,.,-,.
O=C(CSc1ccc(-c2ccc(Cl)cc2)nn1)N1CCCc2ccccc21,.,-,-,20µM,-
CC(C)(C)SCCNC(=O)COc1ccc(Cl)cc1,-,-,-,-,-
CCN(CC)c1ccc(NC(=O)CSc2nnc(C)c(=O)[nH]2)cc1,-,-,.,-,.
CCOC(=O)c1ccc2oc(=O)n(Cc3ccccc3)c2c1,-,-,.,7.9µM,.
COc1ccc(CS(=O)(=O)/C(Cl)=C(/Cl)C(=O)Nc2ccc(OC)nc2)cc1,-,-,-,12.6µM,?
COc1cccc(C(=O)Nc2nc(-c3ccccc3)c(-c3ccccc3)o2)c1,-,15.8µM,-,20µM,?
SMILES,FUS suppressor,Abeta rescue,pAkt inh,TDP-43 yeast inh,aSyn rescue
CNC(=O)c1cc2c(ccc3ccccc32)o1,-,-,-,?,11µM
Nc1nc2ccc(OC(F)(F)F)cc2s1,-,-,-,13µM,.
Cc1ccc(NC(=O)Cc2ccc(-n3c(C)nc4cccnc43)cc2)c(Cl)c1,-,-,.,-,.
Cn1c(=O)c2c(nc(N3CCOCC3)n2Cc2ccccc2)n(C)c1=O,-,-,.,-,.
O=C(c1cc(=O)c2cc(Cl)ccc2o1)N(Cc1ccccc1)C1CCS(=O)(=O)C1 (centres undefined),-,-,.,-,.
COc1ccc(CNC(=O)C2CCN(c3nc4ccc(C)cc4[nH]3)CC2)cc1,-,-,.,-,.
CN(C)c1ccc(/C=N\NC(=S)SCN2C(=O)C3CCC(C)(C2=O)C3(C)C)cc1 (centres undefined),-,?,-,12.6µM,-
COc1ccc(CCNC(=O)c2cc(=O)c3cc(C)c(C)cc3o2)cc1OC,-,-,.,-,.
